Compound activity deposited in PubChem by National Center for Advancing Translational Sciences (NCATS).
Shown are actives, neighbours in structure and some others; about 19% of the full set was active somewhere.
ELG1 repair inh – ELG1-dependent DNA repair inhibition | HEK293T ELG1-luciferase reporter, luminescence, 16 h; DNA damage induced by 5-fluorouridine | Potency, µM (titrated, usually from 46.1 µM), for the others: top-dose activity change, negative = inhibition, usual class: inhibitors | 2.3% of 330,000 active | AID 504467; note: potency is the fitted concentration of half-maximal effect; nearly all actives have a fitted effect of over 55% in size
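5-Fluorouridine DNA damage + compound/DMSO, 2,000 cells/well, 16 h, 37 °C/5% CO2. ONE-Glo, 30 min RT, luminescence. Readout = decrease in reporter signal.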
IL-1B inflam inh – inhibitors of inflammasome signaling (IL-1 beta secretion); 4.7% of 360,000 active; THP-1 LPS/ATP IL-1B secretion, AlphaLISA, 16 h; hits give low values; activity change, % at 57.5 µM; in the data active = activity change below about -50%; inconclusive = mostly about -30% to -49%
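THP-1 cells pretreated 1 hr with compounds (up to 57.5 uM final), then stimulated with LPS (250 ng/mL final) plus ATP (1.25 mM final); secreted IL-1B measured by AlphaLISA after 16 hr, decreased signal indicating inhibition.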
HT1080 IDH1KD tx – HT-1080 IDH1 knockdown cell toxicity (counter line) | HT-1080 IDH1 knockdown viability, ATP luminescence, 48 h | Potency, µM (top dose mostly 46.1 µM), without a hit: at the highest dose activity, negative = toxicity, usual class: cytotoxic | 2% of 360,000 active;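 note: potency is the fitted concentration of half-maximal effect; 0% = DMSO wells and -100% = cell-free medium wells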
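Luminescent ATP read-out (CellTiter-Glo, 10 min at room temperature) after 48 h compound exposure at 37 °C gave viability of IDH1-knockdown HT-1080 cells. Activity was normalised to DMSO and cell-free wells, then fitted as concentration-response curves.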
HT1080NT lethal – kills 2HG-producing HT-1080-NT fibrosarcoma cells; HT-1080-NT fibrosarcoma viability, CellTiter-Glo ATP luminescence, 48 h; Potency, µM (top dose mostly 46.1 µM), without a hit: top-dose activity, negative = less viability, usual class: cytotoxic; 1.6% of 360,000 active;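 note: NT is the 2HG producing partner of a matched IDH1 knockdown line; potency is the fitted concentration of half-maximal effect; 0% = DMSO-treated cells and -100% = media-only wells without cells; nearly all actives have a fitted effect of over 55% in size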
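Toxicity toward the 2HG-producing NT line was scored as %Activity, normalised to DMSO and no-cell wells, from CellTiter-Glo luminescence after 48 hours' treatment.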
DT40 TDP1 CPT – growth inhibition of DT40 Tdp1-/-;hTDP1 cells with camptothecin (screen for TDP1 inhibitors); Potency, µM (doses to about 46.2 µM), for inactives: at the highest dose activity change, negative = growth inhibition, usual class: inhibitors; chicken DT40 Tdp1-/-;hTDP1 cells + 20 nM CPT, ATP luminescence, 48 h; 12% of 420,000 active; AID 686979; note: potency is the fitted concentration of half-maximal effect; nearly all actives have a fitted effect of over 55% in size
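Cell growth measured by CellTiter-Glo luminescence after a minimum 48 h, 37 C compound exposure with 20 nM CPT in Tdp1-knockout DT40 cells stably expressing hTDP1, seeded 400/well; qHTS titration format.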
TDP1 cell noCPT – qHTS for Inhibitors of human tyrosyl-DNA phosphodiesterase 1 (TDP1): qHTS in cells in absence of CPT. AID 686978, 2013. DT40 Tdp1-/- hTDP1 cells, no CPT, ATP luminescence, 48 h. Potency, µM (titrated, usually from 46.2 µM), without a hit: at the highest dose activity change, negative = growth inhibition, actives largely listed as inhibitors. 15% of 420,000 active; note: potency is the fitted concentration of half-maximal effect; nearly all actives have a fitted effect of over 55% in size
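DT40 Tdp1-/-;hTDP1 cells, no CPT (DMSO vehicle only), 400 cells/well; compounds pin-transferred; ≥48 hr, 37 °C; CellTiter-Glo 30 min RT dark, luminescence read.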
* = called active by the depositor; ? = inconclusive; . = no result shown; [ ] = another dose, or the depositor's remark. Unless noted, calls come from the whole dose curve; as a rule, active = well fitted curve in the direction sought with a large enough effect; inconclusive = small, poorly fitted or top-dose-only effect, or another doubt; inactive = no such curve, though single readings can be large; an effect the other way counts as inactive or inconclusive. Unless noted, % is set by controls: 0 for no effect and ±100 for the full control effect.

SMILES	ELG1 repair inh	IL-1B inflam inh	HT1080 IDH1KD tx	HT1080NT lethal	DT40 TDP1 CPT	TDP1 cell noCPT
CCc1cc(Cn2nc(-c3ccccc3)cc2C(=O)NCc2ccc(C)cc2)on1	-3%	-13	1%	1%	?	?
Cc1ccc(S(=O)(=O)/N=C(\N)Nc2nc(C)c3ccc(C)cc3n2)cc1	-18%	-21	-10%	8%	21µM*	?
Cc1cc(CNC(=O)COc2ccccc2F)c2ccccc2n1	-9%	59	1%	-1%	15µM*	?
COc1cccc(S(=O)(=O)Nc2ccc3c(c2)C(=O)N(C)C[C@H](OC)[C@H](C)CN[C@@H](C)CO3)c1	.	16	13%	20%	7%	-4%
CCc1ccc2ncc(C(=O)c3ccc(C)c(C)c3)c(N3CCC(C(N)=O)CC3)c2c1	.	.	.	.	23µM*	21µM*
CC[C@@]1(c2ccccc2)NC(=O)N(C)C1=O	.	.	.	.	-71%	?
Cc1c(C(=O)NC2CCCC2)sc2ncnc(NCCN(C)C)c12	.	.	.	.	-5%[9.04 µM]	7%
O=C(Cn1c(=O)sc2ccccc21)Nc1ccc(O)cc1	-1%	-1	-2%	21%	-18%	-24%
CN(C)C(=O)CCc1ccc2c3c([nH]c2c1)[C@]1(C)[C@@H](C(=O)N2CCOCC2)C[C@H](CC(=O)NCCCn2ccnc2)C(=O)N1CC3	?	12	13%	13%	-1%	12%
Fc1ccc(Br)cc1C1C=C(c2ccc(Br)cc2)Nc2nnnn21 (stereo unspecified)	.	.	.	.	?	23µM*
Cc1c(C(=O)Nc2cccc(F)c2)cnn1-c1ccccc1	?	-23	-20%	-1%	18µM*	15µM*
CCc1ccc(CNC(=O)C2CCCN(c3nn4c(=O)cc(C)nc4s3)C2)cc1 (stereo unspecified)	-1%	-7	-2%	-8%	-28%	-23%
COc1ccc(F)cc1C1=CC(=O)C[C@H](c2ccc3c(c2)OCO3)C1	-20%	19	?	?	9.2µM*	13µM*
Fc1cccc(F)c1[B-](F)(F)F	.	-11	-2%	-1%	?	1%
CC1=NN(C(=O)Cn2nc([N+](=O)[O-])c(Br)c2C)C(O)(C(F)(F)F)C1 (stereo unspecified)	6%	11	18%	11%	23µM*	21µM*
COc1ccccc1CNS(=O)(=O)c1cc2c3c(c1)CCN3C(=O)CC2	1%	11	-1%	0%	?	?
CCOC(=O)c1c(C)oc2c1c(C(c1cccnc1)N1CCOCC1)c(O)c1ccccc12 (stereo unspecified)	?	-110*	?	?	?	18µM*
COc1ccc(-c2ccc(/C=C(\NC(=O)c3ccccc3)C(=O)N3CCOCC3)o2)cc1	?	-57*	-8%	-4%	15µM*	21µM*
Cc1cc(C)c(C)c(S(=O)(=O)N2CCC(C(=O)N(C)Cc3nc4ccccc4c(=O)[nH]3)CC2)c1C	.	-11	?	-12%	?	?
COC(=O)C1N[C@@H]([C@@H](NC(=O)COc2ccccc2)C(=O)NC2CC2)SC1(C)C (stereo partly specified)	.	4	19%	19%	-11%	-1%
COc1ccccc1/C=C/C=N/NC(=O)c1cc(-c2ccco2)[nH]n1	-26%	-28	?	-29%	?	18µM*
Cc1ccc(-c2nn(-c3ccccc3)cc2C=O)o1	?	-16	18µM*	?	?	?
COc1ccc(CCNc2c(C)c(C)nc3ncnn23)cc1	-1%	-11	7.1µM*	10µM*	2.3µM*	2.6µM*
O=C1C=CC(O)(c2cc(=O)c3c(O)cc(O)cc3o2)C=C1	3.3µM*	-104*	7.3µM*	7.3µM*	0.37µM*	0.52µM*
O=C(Cc1ccc(NC(=O)C2CCCN(C(=O)CCc3ccccc3)C2)cc1)Nc1cccc(C(=O)N2CCCCC2)c1 (stereo unspecified)	.	11	-3%	2%	?	?
SMILES	ELG1 repair inh	IL-1B inflam inh	HT1080 IDH1KD tx	HT1080NT lethal	DT40 TDP1 CPT	TDP1 cell noCPT
Cc1nc2ccccn2c1C(=O)CSc1ccc(Cl)cc1Cl	-3%	20	4%	-5%	?	18µM*
CCC(=O)N1CCN(c2ccccc2NC(=O)Cc2ccccc2)CC1	-20%	0	-4%	0%	?	-18%
NC(=O)c1ccsc1NC(=O)COC(=O)c1ccccn1	10%	-19	-2%	-5%	-28%	?
COC(C(=O)N/N=C/c1ccc(OCC(=O)N2CCOCC2)cc1)c1ccccc1 (stereo unspecified)	13%	25	-1%	14%	8%	-6%
CC(=O)Nc1c(C)nn(-c2ccccc2)c1N1CCC(C(=O)Nc2ccccc2F)CC1	.	.	.	.	14%	-13%
O=C(O)CCSc1ccccn1	-5%	33	3%	2%	-4%	0%
Cc1c(OCC(=O)NC2CC(C)(C)NC(C)(C)C2)ccc2c1oc(=O)c1ccccc12	18%	?	3%	16%	?	12µM*
COc1ccc(-n2c(C)nc3c(cnn3-c3ccc(C)cc3)c2=O)cc1	?	-13	0%	-6%	15µM*	?
Cc1ccc(CCNC(=O)c2coc3nc4ccccc4nc23)cc1	3%	42	9%	4%	?	29µM*
CCCN1CCN(CCCNC(=O)c2ccc3c(c2)sc2nc(-c4ccc(OC)cc4)cn23)CC1	.	.	.	.	1.5µM*	1µM*
CC1(C)CC(=O)C=C(c2ccc(COC(=O)Cc3ccccc3)cc2)C1=O	.	29	8%	6%	-13%	-16%
CCN1CCC(NC(=O)Nc2ccccc2C(=O)OC)CC1	14%	-8	-1%	11%	-5%	-6%
C(=N\NC1=Nc2cccc3cccc1c23)/c1ccccn1	?	111	?	-20%	8.2µM*	9.2µM*
O=C(Nc1ccc(-c2csc(Nc3ccccc3)n2)cc1)c1cc([N+](=O)[O-])cc(C(F)(F)F)c1	9.2µM*	88	-16%	1%	?	18µM*
COCCCNc1ncnc2sc3c(c12)CCC(C)C3 (stereo unspecified)	?	-8	?	-25%	?	23µM*
NS(=O)(=O)c1ccc(NC(=S)NC(=O)c2cccs2)cc1	21%	-17	6%	8%	1%	-25%
CC(C)c1ccc(C(=O)N2CCCCC2c2cc(C(=O)NCc3cccnc3)no2)cc1 (stereo unspecified)	.	4	0%	0%	?	?
O=C(Cc1cccc([N+](=O)[O-])c1)Nc1cccc(C(=O)N2CCCCC2)c1	16µM*	-17	6%	5%	?	?
CN(C(=O)c1cccc(S(=O)(=O)N2CCOCC2)c1)c1c(N)n(Cc2ccccc2)c(=O)[nH]c1=O	23%	-14	-2%	-2%[9.24 µM]	-1%	12%
O=C(c1cc(C2CC2)nn1-c1ccccc1)N1CCN(S(=O)(=O)c2c(F)cccc2F)CC1	?	0	6%	-1%	?	-15%
O=C(Cc1ccc(Cl)cc1)Nc1ccncc1	?	2	?	-9%	12µM*	9.2µM*
